Measurements published in PubChem BioAssay (EPA / NIEHS).
A structure can be active in one record and inactive in another. Activity calls are given as the source filed them. Rule for the calls: active = hit-call score of the fitted dose curve at least 0.9, where 1 is the maximum; inactive = score below 0.9.

Assay: ATG_TGFb_CIS: Attagene CIS-FACTORIAL HepG2 Assay for human Transforming Growth Factor (TGF) (AID 2282967)
Settings: HepG2 Attagene CIS TGFb reporter, mRNA transcription; actives raise or lower the signal
Procedure: ATG_CIS is a cell-based, multiplexed-readout assay that uses HepG2, a human liver cell line, with measurements taken at 24 hours after chemical dosing in a 24-well plate.ATG_TGFb_CIS is one of 52 assay component(s) measured or calculated from the ATG_CIS assay. It is designed to make measurements of mRNA induction, a form of inducible reporter, as detected with fluorescence intensity signals by Reverse transcription polymerase chain reaction (RT-PCR) and Capillary electrophoresis technology.Data from the assay component ATG_TGFb_CIS was analyzed into 1 assay endpoint. This assay endpoint, ATG_TGFb_CIS, was analyzed with bidirectional fitting relative to DMSO as the negative control and baseline of activity. Using a type of inducible reporter, measures of mRNA for gain or loss-of-signal activity can be used to understand the reporter gene at the transcription factor-level as they relate to the gene TGFB1. Furthermore, this assay endpoint can be referred to as a primary readout, because this assay has produced multiple assay endpoints where this one serves a reporter gene function. To generalize the intended target to other relatable targets, this assay endpoint is annotated to the growth factor intended target family, where the subfamily is transforming growth factor beta.
Human liver HepG2 cells are transiently transfected with multiple reporter transcription units (MRTUs) in 6-well plates using FuGene 6 reagent (Roche; 3 ml FuGene/1 mg DNA). The MRTU constructs are regulated by a cis-regulating element (promoter). […] A major difference between the CIS and TRANS system is that in CIS activities of endogenous TFs are measured, whereas the TRANS assay evaluates changes in activities of exogenous, chimeric NR-Gal4 proteins. […] At the end of 24 hour incubation, total RNA was isolated using TriZol reagent (Invitrogen). The isolated RNA is then reverse-transcribed using oligo(dT) primer and Mo-MLV reverse transcriptase (Invitrogen) with DNAse I (Ambion) treatment for 30 min. The one-tenth of the produced cDNA was amplified by PCR using Taq DNA polymerase (Invitrogen) and two reporter sequence-specific primers. The PCR products were fluorescently labeled by primer extension with 6-arboxyfluorescein (6-FAM) 5'-labeled reporter sequence-specific primer (2 min at 95 C, 20 s at 68 C and 10 min at 72 C) and these products were digested with 5U of HpaI (New England Biolabs) for 2h at 37 C. The fragments were purified using Qiaquick PCR columns (Qiagen), analyzed on an ABI 3130xL genetic analyzer (Applied Biosystems) with peak positions identified by using a set of X-rhodamine (ROX)-labeled MapMarker1000 molecular weight standards (BioVentures). The raw capillary electrophoresis data was processed using Attagraph software (Attagene).

Row | Compound | outcome | AC50
1 | CCOP(=S)(OCC)Oc1ccc(Cl)cc1Cl | inactive | –
2 | O=[N+]([O-])c1cc([As](=O)(O)O)ccc1O | inactive | –
3 | ClCc1ccccc1CCl | inactive | –
4 | CC(C)C(C)(N)C#N (stereo not given) | inactive | –
5 | COc1ccccc1N | inactive | –
6 | C1CCC(C2CCCCC2)CC1 | inactive | –
7 | C[N+](C)(C)Cc1ccccc1 | inactive | –
8 | CCN(CCO)CCO | inactive | –
9 | CC1(C)COP(Oc2ccccc2)OC1 | inactive | –
10 | CCOC(=O)c1ccccc1S(=O)(=O)NC(=O)Nc1nc(Cl)cc(OC)n1 | inactive | –
11 | C=CC(F)(C(F)(F)F)C(F)(F)C(F)(F)F (stereo not given) | inactive | –
12 | CC(C)(COCC1CO1)COCC1CO1 (stereo not given) | inactive | –
13 | CCCCCCCCCCBr | inactive | –
14 | NC(=O)CCl | inactive | –
15 | COC(F)(C(F)(F)C(F)(F)F)C(F)(C(F)(F)F)C(F)(F)F (stereo not given) | inactive | –
16 | O=[N+]([O-])c1cccc2ccccc12 | inactive | –
17 | Cc1cc(Cl)ccc1O | inactive | –
18 | O=C(NC(=O)c1c(F)cccc1F)Nc1cc(Cl)c(Oc2ncc(C(F)(F)F)cc2Cl)c(Cl)c1 | inactive | –
19 | CCCCCCCCCCCCBr | inactive | –
20 | Nc1nc(=S)[nH][nH]1 | inactive | –

Row | Compound | outcome | AC50
21 | C=C(C)C(=O)OCCCCOC(=O)C(=C)C | inactive | –
22 | CCCCN(CCCC)C(=S)S | inactive | –
23 | ClCCN1CCOCC1 | inactive | –
24 | O=S(=O)(Oc1ccc(Cl)cc1)c1ccc(Cl)cc1 | – | 63.8 µM (active)
25 | Clc1ccc(C(Cl)(Cl)Cl)cn1 | inactive | –
26 | O=C(O)CC(O)(CC(=O)O)C(=O)O | inactive | –
27 | Oc1ccc(Cc2ccc(O)cc2)cc1 | inactive | –
28 | CC(=O)CN(CC(C)=O)N=O | inactive | –
29 | Cc1cccc(OP(=O)(Oc2cccc(C)c2)Oc2cccc(C)c2)c1 | inactive | –
30 | O=C1c2ccccc2C(=O)C1C(=O)C(c1ccccc1)c1ccc(Cl)cc1 (stereo not given) | – | 8.18 µM (active)
31 | Nc1ccc(N)cc1 | inactive | 23.8 µM (active)
32 | OC(Cc1ccccc1Cl)(Cn1cncn1)C1(Cl)CC1 (stereo not given) | inactive | –
33 | CCN(CC)C(=O)C(Cl)=C(C)OP(=O)(OC)OC | inactive | –
34 | ClCCCCl | inactive | –
35 | Clc1cccc(Cl)c1Cl | inactive | –
36 | CC(C)(C)c1ccc(CCOc2ncnc3ccccc23)cc1 | inactive | –
37 | CCCCC(CC)C(=O)Cl (stereo not given) | inactive | –
38 | CCCCOP(=O)(CCCC)OCCCC | inactive | –
39 | C#CCO | inactive | –
